Laboratory results: PubChem BioAssay (EPA / NIEHS)
Results filed as inconclusive are left out. Calls of active or inactive are those of the source. The calls were made as follows, unless noted: active = hit-call score of the fitted dose curve at least 0.9, where 1 is the maximum; inconclusive = response in the unintended direction; inactive = score below 0.9.

What was measured:
[1] = read-out: TIMP1, TIMP1 (gene 7076); assay: LTEA_HepaRG_TIMP1: Life Technologies and Expression Analysis (LTEA) Assay for TIMP1 using HepaRG (AID 2283534; active = hit-call score of the fitted dose curve at least 0.9, where 1 is the maximum; inactive = score below 0.9;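 also: TaqMan qRT-PCR signal normalized to ACTB GAPDH and POLR2A housekeeping genes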); details: mRNA level, 48 h; actives raise or lower the signal
How it was run: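 Differentiated human HepaRG cells in serum-free induction medium were exposed 48 h to chemicals (8 half-log concentrations, top 100 uM, 0.5% DMSO). TIMP1 mRNA was quantified by TaqMan qRT-PCR, normalized to ACTB/GAPDH/POLR2A; bidirectional fit versus DMSO.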

[2] = read-out: Tumor necrosis factor receptor 1 (TNFRSF1A), TNFRSF1A (gene 7132); assay: LTEA_HepaRG_TNFRSF1A: Life Technologies and Expression Analysis (LTEA) Assay for Tumor necrosis factor receptor 1 (TNFRSF1A) using HepaRG (AID 2283535; active = hit-call score of the fitted dose curve at least 0.9, where 1 is the maximum; inactive = score below 0.9); details: mRNA level, 48 h; actives raise or lower the signal
How it was run: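 Differentiated human HepaRG cells were exposed in duplicate for 48 h in serum-free induction medium to eight concentrations (top 100 uM, half-log steps, 0.5% DMSO). TNFRSF1A mRNA was quantified by qRT-PCR, normalized to ACTB, GAPDH and POLR2A, then fitted bidirectionally against DMSO.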

[3] = read-out: Thyroid Hormone Responsive (THRSP), THRSP (gene 7069); assay: LTEA_HepaRG_THRSP: Life Technologies and Expression Analysis (LTEA) Assay for Thyroid Hormone Responsive (THRSP) using HepaRG (AID 2283536; active = hit-call score of the fitted dose curve at least 0.9, where 1 is the maximum; inactive = score below 0.9); details: mRNA level, 48 h; actives raise or lower the signal
How it was run: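 THRSP transcript quantified by Fluidigm qRT-PCR against three housekeeping genes after 48 h chemical exposure of HepaRG cells in serum-free induction medium; eight-point half-log series, top 100 uM, 0.5% DMSO vehicle, duplicate wells.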

[4] = read-out: Cellular tumor antigen p53 (Homo sapiens) (UniProt P04637); assay: LTEA_HepaRG_TP53: Life Technologies and Expression Analysis (LTEA) Assay for Tumor Protein P53 (TP53) using HepaRG (AID 2283537; active = hit-call score of the fitted dose curve at least 0.9, where 1 is the maximum; inactive = score below 0.9); details: mRNA level, 48 h; actives raise or lower the signal
How it was run: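 Read-out is TP53 transcript level by microfluidic qRT-PCR, normalised to three housekeeping genes and fitted bidirectionally against DMSO. Human HepaRG cells received compounds for 48 h, highest concentration 100 uM.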

[5] = read-out: UDP glucuronosyltransferase (UGT1A1), UGT1A1 (gene 54658); assay: LTEA_HepaRG_UGT1A1: Life Technologies and Expression Analysis (LTEA) Assay for UDP glucuronosyltransferase (UGT1A1) using HepaRG (AID 2283538; active = hit-call score of the fitted dose curve at least 0.9, where 1 is the maximum; inactive = score below 0.9); details: mRNA level, 48 h; actives raise or lower the signal
How it was run: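 mRNA induction or loss of UGT1A1, by TaqMan qRT-PCR, in duplicate HepaRG wells after 48 h exposure to half-log dilutions topping at 100 uM; DMSO (0.5%) served as baseline.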

[6] = read-out: UDP glucuronosyltransferase (UGT1A6), UGT1A6 (gene 54578); assay: LTEA_HepaRG_UGT1A6: Life Technologies and Expression Analysis (LTEA) Assay for UDP glucuronosyltransferase (UGT1A6) using HepaRG (AID 2283539; active = hit-call score of the fitted dose curve at least 0.9, where 1 is the maximum; inactive = score below 0.9); details: mRNA level, 48 h; actives raise or lower the signal
How it was run: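 Human HepaRG cells were dosed for 48 h in serum-free induction medium with 0.5% DMSO vehicle, eight-point half-log series from 100 uM, in duplicate. UGT1A6 mRNA was measured by qRT-PCR, normalized to ACTB, GAPDH, POLR2A, and fitted bidirectionally against DMSO.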

[7] = read-out: X-box binding protein 1 (XBP1), XBP1 (gene 7494); assay: LTEA_HepaRG_XBP1: Life Technologies and Expression Analysis (LTEA) Assay for X-box binding protein 1 (XBP1) using HepaRG (AID 2283540; active = hit-call score of the fitted dose curve at least 0.9, where 1 is the maximum; inactive = score below 0.9); details: mRNA level, 48 h; actives raise or lower the signal
How it was run: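 Differentiated human HepaRG cells in serum-free induction medium were exposed in duplicate for 48 h to eight half-log concentrations up to 100 uM in 0.5% DMSO. XBP1 mRNA was quantified by qRT-PCR, normalised to ACTB, GAPDH and POLR2A, with bidirectional fitting against DMSO.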

[8] = LTEA_HepaRG_LDH_cytotoxicity: Cytotoxicity Assessment in the Life Technologies and Expression Analysis (LTEA) Assay (AID 2283563)
How it was run: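 Differentiated human HepaRG cells, plated 48 h beforehand, were switched to serum-free induction medium and exposed for 48 h to eight half-log concentrations (top 100 uM) in 0.5% DMSO. LDH was measured in spent medium; activity was fitted relative to DMSO vehicle.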

[9] = ATG_XTT_Cytotoxicity: Cytotoxicity Assessment in the Attagene TRANS-FACTORIAL HepG2 Assay (AID 2283584)
How it was run: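 HepG2 human liver cells, transiently transfected with multiple GAL4-UAS reporter units, were dosed and read at 24 h by XTT as cell number. Loss of signal was fitted relative to DMSO negative control baseline.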

[10] = TOX21_p53_BLA_p2_viability: Viability Assessment in the Tox21 HCT-116 p53 Agonism Beta-lactamase Assay, Phase 2 (AID 2283591);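 also: compound exposure lasted 16 h at 37 °C; actives lower the ATP signal meaning cytotoxicity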
How it was run: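 Cytotoxicity readout: CellTiter-Glo ATP luminescence, 30 min at room temperature, after the beta-lactamase read. Cells were HCT116 exposed 16 h at 37C to compounds pin-transferred at 217-fold dilution from DMSO stocks.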

[11] = biological target: Cellular tumor antigen p53 (Homo sapiens) (UniProt P04637); assay: TOX21_p53_BLA_p2_ratio: Tox21 HCT-116 p53 Agonism Beta-lactamase Assay, Ratio, Phase 2 (AID 2283592)
How it was run: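 Ratio endpoint: beta-lactamase cleavage of CCF4-AM, blue (460 nm) over green (530 nm). HCT116 reporter line; 16 h treatment, 37C; substrate 2 h RT.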

[12] = TOX21_p53_BLA_p3_viability: Viability Assessment in the Tox21 HCT-116 p53 Agonism Beta-lactamase Assay, Phase 3 (AID 2283593);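 also: cells exposed to compound for 16 h before reading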
How it was run: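 Cellular ATP was quantified by CellTiter-Glo luminescence, read after 30 min at room temperature. Beforehand, HCT116 cells (4000/well) received compound 5 h post-seeding, 217-fold diluted from DMSO, then incubated 16 h at 37C.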

[13] = biological target: Cellular tumor antigen p53 (Homo sapiens) (UniProt P04637); assay: TOX21_p53_BLA_p3_ratio: Tox21 HCT-116 p53 Agonism Beta-lactamase Assay, Ratio, Phase 3 (AID 2283596)
How it was run: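 Cells were seeded at 4000/well, rested 5 h at 37C, then dosed with DMSO compound solutions (217-fold dilution) for 16 h. CCF4-AM substrate was loaded for 2 h at room temperature, and the 460/530 nm emission ratio was fitted for gain of signal versus DMSO.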

[14] = biological target: Cellular tumor antigen p53 (Homo sapiens) (UniProt P04637); assay: TOX21_p53_BLA_p5_ratio: Tox21 HCT-116 p53 Agonism Beta-lactamase Assay, Ratio, Phase 5 (AID 2283599)
How it was run: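 Beta-lactamase reporter ratio (blue 460 nm over green 530 nm, 405 nm excitation) after 2 h CCF4-AM loading, in HCT-116 cells exposed 16 h at 37 C to compounds pinned at 217-fold dilution. Increases relative to DMSO baseline scored.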

[15] = TOX21_p53_BLA_p5_viability: Viability Assessment in the Tox21 HCT-116 p53 Agonism Beta-lactamase Assay, Phase 5 (AID 2283600)
How it was run: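 Luciferase-coupled ATP quantitation of cells treated for 16 h (37C, 5% CO2) with test chemicals delivered in DMSO via a 217-fold dilution; 4000 cells/well; reagent incubated 30 min at room temperature before luminescence reading.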

[16] = Tanguay_ZF_120hpf_YSE_legacy: (Legacy) Oregon State University Tanguay Lab 120 Hour Post-fertilization zebrafish Assay for Yolk Sac Edema (AID 2283634)
How it was run: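 Tropical 5D wild-type embryos, dechorionated with pronase at 4 hpf, were exposed singly from 6 hpf to 120 hpf under static, sealed, dark conditions at 28C with 0.64% DMSO final. Yolk sac edema was scored present/absent by brightfield microscopy.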

[17] = Tanguay_ZF_120hpf_AXIS_legacy: (Legacy) Oregon State University Tanguay Lab 120 Hour Post-fertilization zebrafish Assay for Body Axis Malformation (AID 2283635)
How it was run: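 Tropical 5D wild-type zebrafish embryos, dechorionated with pronase at 4 hpf, were placed singly in wells at 6 hpf and exposed statically to test chemical (0.64% DMSO final) at 28C until 120 hpf, then scored by brightfield for body axis defects.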

[18] = TOX21_p53_BLA_p4_viability: Viability Assessment in the Tox21 HCT-116 p53 Agonism Beta-lactamase Assay, Phase 4 (AID 2283597);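 also: hits lower the luminescence signal meaning cytotoxicity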
How it was run: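 Cytotoxicity was inferred from loss of CellTiter-Glo luminescence. HCT116 cells had been dosed with compounds after 5 h plating, incubated 16 h at 37C and 5% CO2, and exposed to the CCF4-AM substrate for 2 h.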

[19] = Tanguay_ZF_120hpf_MORT_legacy: (Legacy) Oregon State University Tanguay Lab 120 Hour Post-fertilization zebrafish Assay for Mortality (AID 2283633)
How it was run: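 Dechorionated Tropical 5D wild-type zebrafish embryos, one per well from 6 hpf, were statically exposed at 28C in the dark until 120 hpf (0.64% DMSO final). Mortality was scored as present/absent by brightfield microscopy, fitted positively versus DMSO.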

[20] = biological target: Cellular tumor antigen p53 (Homo sapiens) (UniProt P04637); assay: TOX21_p53_BLA_p4_ratio: Tox21 HCT-116 p53 Agonism Beta-lactamase Assay, Ratio, Phase 4 (AID 2283601)
How it was run: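 Signal is the blue/green (460nm/530nm) ratio of cleaved versus uncleaved CCF4-AM substrate, read after 2 h substrate loading. Cells were HCT116 carrying the p53-responsive beta-lactamase reporter, dosed 16 h at 37C, 5% CO2; CellTiter-Glo measured in parallel.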

Measured: AC50

Cellular tumor antigen p53 (Homo sapiens), sequence (P04637 whole entry, looked up): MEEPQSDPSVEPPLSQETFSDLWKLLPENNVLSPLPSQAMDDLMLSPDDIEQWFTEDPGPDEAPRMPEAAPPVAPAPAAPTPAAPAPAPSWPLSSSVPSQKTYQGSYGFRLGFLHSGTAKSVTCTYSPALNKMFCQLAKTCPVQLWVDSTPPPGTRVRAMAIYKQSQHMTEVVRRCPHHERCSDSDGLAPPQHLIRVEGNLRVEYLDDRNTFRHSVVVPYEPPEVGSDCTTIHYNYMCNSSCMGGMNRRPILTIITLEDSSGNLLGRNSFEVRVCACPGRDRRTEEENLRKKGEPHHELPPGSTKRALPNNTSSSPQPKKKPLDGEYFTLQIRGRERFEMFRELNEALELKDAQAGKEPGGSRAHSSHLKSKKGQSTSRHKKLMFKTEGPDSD

Clc1ccc(Cl)c(Cl)c1
inactive: [1] | [3] | [4] | [5] | [7] | [8] | [9] | [10] | [11] | [12] | [13] | [14] | [15] | [16] | [17]
active: [2] 50 µM | [6] 9.92 µM

Cc1ccc([N+](=O)[O-])cc1
inactive: [1] | [2] | [3] | [4] | [6] | [7] | [8] | [9] | [11] | [13] | [18] | [14] | [15] | [19] | [16]
active: [5] 8.26 µM

CC(C)(C)OOC(C)(C)CCC(C)(C)OOC(C)(C)C
inactive: [1] | [2] | [3] | [4] | [5] | [6] | [7] | [8] | [9] | [11] | [12] | [14] | [15] | [20] | [16]

CCN(CC)CCO
inactive: [1] | [2] | [3] | [4] | [5] | [6] | [7] | [8] | [9] | [11] | [13] | [18] | [14] | [15] | [19] | [16] | [17]
